In PubChem BioAssay AID1619 (SRMLSC, 2009):
Screen size: about 220,000 compounds; about 830 (0.38%) were called active.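 How the source made its calls: active means compound inhibiting the enzyme by more than half at any dose during confirmatory dose-response retesting; inconclusive means strong single-dose inhibitors picked by rank but not retested; inactive means the rest.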 Not all results are given here. Potency and affinity values are given separately.

What follows are compounds tested against Leucine aminopeptidase (Plasmodium falciparum (isolate 3D7)) (UniProt Q8IL11) (assay: P. falciparum M17LAP inhibitors, primary screen, biochemical, fluorogenic H-Leu-NHMec substrate, 1536-well (AID 1619;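 further: plate controls were full reaction with DMSO carrier for no effect and no enzyme background for full effect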)). Conditions: recombinant M17LAP, H-Leu-NHMec fluorogenic kinetic assay; at 30 µM; active compounds read high.
Leucine aminopeptidase (Plasmodium falciparum (isolate 3D7)), sequence (Q8IL11 whole entry, looked up): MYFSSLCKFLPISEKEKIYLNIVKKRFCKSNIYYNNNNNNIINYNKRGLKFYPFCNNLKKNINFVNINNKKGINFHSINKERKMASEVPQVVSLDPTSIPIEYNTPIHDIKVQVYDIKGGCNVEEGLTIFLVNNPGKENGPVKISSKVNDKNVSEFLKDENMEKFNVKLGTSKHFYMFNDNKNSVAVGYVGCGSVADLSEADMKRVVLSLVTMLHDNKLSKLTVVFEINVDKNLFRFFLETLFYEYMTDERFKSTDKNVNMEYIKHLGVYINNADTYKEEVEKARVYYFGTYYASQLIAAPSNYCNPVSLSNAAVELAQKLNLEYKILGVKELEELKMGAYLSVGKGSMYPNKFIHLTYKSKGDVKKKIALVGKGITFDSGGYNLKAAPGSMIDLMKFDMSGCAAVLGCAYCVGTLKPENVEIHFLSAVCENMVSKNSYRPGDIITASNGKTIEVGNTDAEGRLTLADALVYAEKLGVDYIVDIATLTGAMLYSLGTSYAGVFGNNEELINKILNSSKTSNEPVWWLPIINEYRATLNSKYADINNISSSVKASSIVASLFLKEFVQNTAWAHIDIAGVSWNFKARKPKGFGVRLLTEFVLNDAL

inhibition, inactive:
COc1ccc(N2CC(O)(c3ccc(C)cc3)[N+]3=C2CCCC3)cc1 (stereo unspecified) 1.14%
COC(=O)c1cc(C(=O)c2cc(Cl)ccc2O)coc1=N 10.7%
COCCOC(=O)c1cc(C(=O)c2cc(Cl)ccc2O)coc1=N 12.5%
CC(C)OC(=O)c1cc(C(=O)c2cc(Br)ccc2O)coc1=N 0.53%
CC(C)OC(=O)c1cc(C(=O)c2cc(Cl)ccc2O)coc1=N -2.46%
Cn1c(CC(=O)c2ccc(Br)cc2)[n+](C)c2ccccc21 2.42%
Nc1nc(CSc2ncn[nH]2)nc(Nc2ccc(F)cc2)n1 -4.26%
O=S(=O)(c1ccc2c(c1)OCCO2)N1CCC(n2nnc3cc(F)ccc32)CC1 4.13%
CC1(C)CC(=O)c2sc(NS(=O)(=O)c3ccc(Br)cc3)nc2C1 18.8%
CC1(C)CC(=O)c2sc(NS(=O)(=O)c3ccc(F)cc3)nc2C1 48.1%
c1ccc(-c2nc3nc4ccccc4nc3n2Cc2ccco2)cc1 1.08%
COc1ccc(-c2noc(CCCC(=O)N3CCOCC3)n2)cc1 -3.55%
COc1cc(/C=N/N=C2/NC(=O)C(CC(=O)O)S2)ccc1OCc1ccc(Cl)cc1 (stereo unspecified) 23.2%
CCOc1cc(/C=N/N=C2/NC(=O)C(CC(=O)O)S2)ccc1OCc1ccc(Cl)cc1 (stereo unspecified) 5.31%
CCOc1ccc2[nH]c(=O)c(CN(CCO)C(=O)CC)cc2c1 -5.26%
Nc1c(C(=O)c2ccccc2)oc2ccc(Br)cc12 -7.77%
COC(=O)c1oc2ccc(Br)cc2c1NC(=O)c1ccccc1 14.5%
C=CCNCCOc1c(C)cc(C)cc1Cl 20.1%
CC1(C(=O)OCC(=O)Nc2ccccc2)CC1(Cl)Cl (stereo unspecified) 1.25%
CCN(C(=O)Cn1cnc2cc([N+](=O)[O-])ccc2c1=O)C1CCS(=O)(=O)C1 (stereo unspecified) 12.2%
Cc1ccc(-c2nc(N=Nc3ccc(O)cc3)n[nH]2)cc1 12.9%
Oc1ccc(-c2cccc(-c3ccc(O)cc3)n2)cc1 1.28%
O=C(O)c1ccc(N2C(=O)CC(N3C(=O)/C(=C/c4ccc(Cl)cc4)SC3=S)C2=O)cc1 (stereo unspecified) 6.02%
CCOc1ccc(/C=C2\SC(=S)N(CCC(=O)O)C2=O)cc1 6.65%
Cc1ccc(NC(=O)/C=C/c2ccco2)nc1 11.5%
O=C(Nc1ccccc1N1CCCC1)c1ccc([N+](=O)[O-])cc1Cl 9.68%
CCCCN1C(=O)/C(=C/C=C2\SCCN2C)SC1=S -4.21%
CCN1C(=O)/C(=C/C=C2/SCCN2C)SC1=S -8.41%
Cc1ccc(S(=O)(=O)N(CC(=O)Nc2ccccc2C(=O)O)c2ccccc2)cc1 4.48%
Cc1ccc(S(=O)(=O)N(CC(=O)Nc2ccccc2C(=O)O)c2ccccc2C)cc1 2.3%
COc1ccc(N2C(=O)c3ccccc3C2=O)cc1 -7.95%
COc1ccc2sc(C)[n+](C)c2c1 -2.85%
COc1ccc(C(O)(C(=O)NNc2ccc(C)cc2)c2cccs2)cc1 (stereo unspecified) 15.2%
O=[N+]([O-])c1ccc(-c2cc(-c3ccncc3)nc3ccc4ccccc4c23)cc1 -5.09%
CC1=C(O)C(=O)OC1c1c(Cl)cccc1Cl (stereo unspecified) -5.75%
CCCCSc1nc(C)[nH]c1[N+](=O)[O-] -54.3%
COc1ccccc1Nc1ncnc2nc[nH]c12 38.3%
Cc1ccc(Nc2ncnc3nc[nH]c23)cc1Cl 6.48%
Cc1ccc(-c2nnc(SCC(=O)N/N=C/c3c(C)nn(-c4ccccc4)c3C)n2-c2ccccc2)cc1 -0.81%
CC(Sc1ccccc1)C(=O)Nc1ccc(S(=O)(=O)N2CCOCC2)cc1 (stereo unspecified) 11.8%
CC(Sc1ccc(Cl)cc1)C(=O)Nc1ccc(S(=O)(=O)N2CCOCC2)cc1 (stereo unspecified) 1.19%
CCc1ccccc1NC(=O)C1C(c2ccccc2)C1(Cl)Cl (stereo unspecified) -8.78%
O=C(Nc1ccccc1NC(=O)c1c(F)c(F)c(F)c(F)c1F)c1c(F)c(F)c(F)c(F)c1F 8.25%
CC(C)N(Cc1nc(-c2ccc3c(c2)OCO3)no1)Cc1nccn1C -7%
Cc1[nH]nc2c1C1(CCN(Cc3ccccc3)CC1)C(C#N)=C(N)O2 42.9%
CC(C)c1[nH]nc2c1C1(CCN(Cc3ccccc3)CC1)C(C#N)=C(N)O2 30.2%
Cc1sc(NC(=O)c2cccc([N+](=O)[O-])c2)c(C(N)=O)c1-c1ccc(C(C)(C)C)cc1 6.91%
Cc1csc(NC(=O)[C@@H]2CCCN2C(=O)c2cccs2)n1 -1.96%
CC1=C(C(=O)OCc2ccccc2)C(c2ccc(Cl)cc2)NC(=O)N1CCCCCC(=O)O (stereo unspecified) 47.3%
CC1=C(C(=O)OCc2ccccc2)C(c2ccc(Cl)cc2Cl)NC(=O)N1CCCC(=O)O (stereo unspecified) 0.51%
N#Cc1ccc(C(=O)CSc2n[nH]c(=O)n2Cc2ccco2)cc1 -0.26%
COc1ccc(Cc2nnc(NS(=O)(=O)c3ccccc3)s2)cc1 52.4%
COc1ccc(Cc2nnc(NS(C)(=O)=O)s2)cc1 11.1%
O=C(Nc1cccc(Oc2ccc(C(=O)O)c(C(=O)O)c2)c1)c1ccc(-c2ccccc2)cc1 38.5%
O=C(O)COc1ccc(NC(=O)c2cccs2)cc1 16.1%
Cc1cccc(Oc2ccc(NC(=O)c3ccccc3C(=O)O)cc2)c1 2.06%
COc1ccc(NC(=O)c2cccs2)cc1 -8.71%
CC(=O)Nc1ccccc1N(CC(O)Cn1c2ccccc2c2ccccc21)S(=O)(=O)c1ccc(C)cc1 (stereo unspecified) 11.1%
CC(=O)CSc1nnc(Cc2ccc3c(c2)OCO3)o1 -2.53%
Cc1ccc(NC(=O)CN2C(=O)N/C(=C/c3ccc(C)o3)C2=O)cc1 71.1%
Cc1ccc(NC(=O)CN2C(=O)N/C(=C/c3ccc(C)s3)C2=O)cc1 -4%
